Source: PubChem BioAssay (several laboratories)
Only some compounds are listed: those with a hit (about 1.2% of all), similar ones and a draw of the others.
PolyA inh: inhibitors of polyadenylation in S. cerevisiae | S. cerevisiae SKY197-pL101 polyadenylation reporter, beta-gal luminescence; efflux-impaired pdr1/pdr3 knockout yeast; score 100 = 6 SD above DMSO | activity score, % at 12 µM | hit rate 0.02% among 300,000 | AID 1875;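 active = lowest replicate activity score at least 50, where 100 means six control SD above control mean; inconclusive = lowest score under 50 but half or more replicates reach 50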;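 note: yeast exposed to compound for 9 h at 30 °C; higher score means more reporter readthrough which indicates perturbed polyadenylation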
NALP1 inh: NALP1 inhibition | S. cerevisiae NALP1/ASC/caspase-1 growth, X-gal OD620, 72 h | inhibition, % at 10 µM | hit rate 0.61% among 280,000 | AID 2071; in the data active = inhibition mostly above about 24%, no sharp cut-off; inactive = mostly below about 32%
A3A deaminase: blocks human APOBEC3A ssDNA deamination. recombinant A3A, FAM/TAMRA ssDNA deamination fluorescence. P31941. AID 493011. inhibition, % at 20 µM. hit rate 0.41% among 330,000;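 active = at least 40% inhibition at 20 µM here, with at most 30% in a related deaminase screen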
Target sequence (P31941 whole entry, looked up): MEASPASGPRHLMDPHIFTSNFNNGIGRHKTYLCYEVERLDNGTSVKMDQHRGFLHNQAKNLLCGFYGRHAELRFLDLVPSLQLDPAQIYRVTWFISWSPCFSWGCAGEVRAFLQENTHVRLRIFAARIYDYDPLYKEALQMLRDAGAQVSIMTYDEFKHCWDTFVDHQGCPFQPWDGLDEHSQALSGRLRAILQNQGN
A3G deaminase: blocks human APOBEC3G single-stranded DNA deamination. recombinant A3G, ssDNA deamination FAM/TAMRA fluorescence. inhibition, % at 20 µM. hit rate 0.28% among 330,000. Q9HC16;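 active = inhibition of at least 40% at 20 µM, with no more than 30% in the related APOBEC3A deaminase screen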
Target sequence (Q9HC16 whole entry, looked up): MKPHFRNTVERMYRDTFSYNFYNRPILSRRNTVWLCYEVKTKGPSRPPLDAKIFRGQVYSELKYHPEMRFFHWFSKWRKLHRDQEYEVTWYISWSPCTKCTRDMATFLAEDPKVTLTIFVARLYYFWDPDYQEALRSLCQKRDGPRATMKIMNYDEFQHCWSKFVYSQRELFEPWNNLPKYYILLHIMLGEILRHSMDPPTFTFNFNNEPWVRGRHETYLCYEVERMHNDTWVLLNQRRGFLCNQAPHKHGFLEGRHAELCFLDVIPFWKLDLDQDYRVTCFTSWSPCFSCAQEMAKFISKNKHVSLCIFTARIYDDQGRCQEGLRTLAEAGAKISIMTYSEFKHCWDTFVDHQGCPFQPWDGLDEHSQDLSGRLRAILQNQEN
Each line names hits and unclear results; the compound was inactive in the other large screens.

CCN(CC)C(=S)SCC(=O)Nc1ncc2c(n1)CCCC2=O	none
O=Cc1cn(-c2ccccc2)nc1-c1cc2cc(O)ccc2oc1=O	none
O=C(Nc1ccc(F)c(Cl)c1)c1ccc2c(=O)n3c(nc2c1)CCCCC3	none
CCOc1cccc(CNCCSc2nnnn2C)c1	NALP1 inh 27
CN1CCC(Oc2ccc(Sc3ccccc3)cc2)CC1	NALP1 inh 49
CCC1Oc2ccccc2N(CC(=O)NCC2CCCO2)C1=O (stereo not given)	none
C[C@@H](C(=O)NCc1ccccc1)N1C(=O)C2CC=CCC2C1=O (stereo not given in full)	NALP1 inh 36
CC(=O)Nc1ccc(C(=O)N/N=C/c2cc(Br)cc(Br)c2O)cc1	none
CC(=O)c1ccc(NC(=S)Nc2cccc(Cl)c2C)cc1	none
COc1ccccc1OCC(=O)NCCSCc1ccc(Cl)cc1	NALP1 inh 64
COc1ccc(NC(=O)c2ccc(N3C(=O)C4CC=C(Cl)CC4C3=O)cc2)cc1 (stereo not given)	none
Cc1ccccc1-c1cccc(CN2CCN(C)C(CCO)C2)c1 (stereo not given)	none
CCOC(=O)N1CCN(C(=O)Cc2cccc3ccccc23)CC1	none
O/N=C/c1cccc[n+]1CCCCCC[n+]1ccccc1/C=N/O	none
O=C(NC1CCN(Cc2ccccc2)CC1)c1cn(-c2ccccc2)nc1-c1cccnc1	none (no result: NALP1 inh)
CN(C)CCCN(C(=O)CCc1ccccc1)c1nc2ccc(Cl)cc2s1	NALP1 inh 64
CCN(CC)CCNC(=O)Cn1cnc2sc(C)c(S(=O)(=O)N3CCC(C)CC3)c2c1=O	none
CSC1=NSC2=NC(=O)/C(=C/c3coc4ccccc4c3=O)C(=N)N12	none (no result: PolyA inh, A3A deaminase, A3G deaminase)
CN1C(=O)[C@H]2[C@@H](/C=C/c3ccccc3)N3C(=O)CN(CCO)C(=O)[C@@]3(C)[C@H]2C1=O	none
Cc1ccccc1C(=O)Nc1c2c(nn1C(C)(C)C)CS(=O)(=O)C2	none
CCCCCCCCCCCCCCCC[n+]1ccc(C(N)=O)cc1	NALP1 inh 96 (no result: PolyA inh)
FC(F)(F)c1cc(-c2cccs2)nc2cc(-c3ccccc3)nn12	none
COc1ccccc1N(Cc1ccccc1)S(=O)(=O)c1cccc(C(=O)Nc2cc(C)ccn2)c1	none
COc1ccc(Nc2nc(N)nc(CSC(=S)N3CCCCC3C)n2)cc1 (stereo not given)	none (no result: NALP1 inh)
COc1ccccc1N(C)S(=O)(=O)c1ccc(C(=O)OCC(=O)N(C(C)C)C(C)C)cc1	NALP1 inh 26
CC1CCN(C(=O)COC(=O)c2ccc(Br)o2)CC1	NALP1 inh 34
Clc1ccccc1-c1nn2c(COc3ccccc3)nnc2s1	NALP1 inh 40
Cc1ccc(F)cc1S(=O)(=O)NCc1ccc(N2CCN(C)CC2)cc1	NALP1 inh 31
CCOC(=O)c1c(NC(=O)CCCC(=O)O)sc2c1CCC2	none
CCOc1cc(CNC2CCCC2)cc(Cl)c1OCc1ccc(F)cc1	NALP1 inh 97
CC(=O)c1c(-c2ccccc2)c2cc(Cl)ccc2[nH]c1=O	NALP1 inh 30
CN1CCN(c2ccc(Cl)cc2NC(=O)C2COc3ccccc3O2)CC1 (stereo not given)	NALP1 inh 32
CCc1oc2ccccc2c1C(=O)CCN1CCCCC1	NALP1 inh 50
O=C(CCS(=O)(=O)c1ccccc1Cl)NCCC1=CCCCC1	none
Cc1ccc2nc(N(CCCN(C)C)C(=O)CCc3ccccc3)sc2c1	NALP1 inh 48 (no result: A3A deaminase, A3G deaminase)
COc1ccccc1N(CC(=O)NCCSCc1ccc(Cl)cc1)S(C)(=O)=O	none
O=C(O)CN1C(=O)/C(=C/c2ccc(N3CCCCC3)o2)SC1=S	PolyA inh 106
COc1ccc(CCN(C)CCCN2CC(c3ccccc3)CC2=O)cc1OC (stereo not given)	NALP1 inh 22
Cc1c(OCC(=O)N2CCC(C(N)=O)CC2)ccc2c1oc(=O)c1ccccc12	none
COC(=O)C1CCN(Cc2ccc(OCCCN3CCN(c4ccc([N+](=O)[O-])cc4)CC3)cc2)CC1	NALP1 inh 26
CCOC(=O)c1c(N2C(=O)C=CC2=O)sc(C)c1C	NALP1 inh 53
CCOc1ccc(NC(=S)Nc2cccc3ccccc23)cc1	NALP1 inh 40
COC(=O)COc1ccc(/C=N/NS(=O)(=O)c2ccccc2)cc1	none
Cc1ccc(C(=O)c2no[n+]([O-])c2C(=O)c2ccc(C)cc2)cc1	PolyA inh 100
COC(=O)CC(N)c1ccc(OC)c2ccccc12 (stereo not given)	NALP1 inh 36
Cc1ccc2nc(N(CCCN(C)C)C(=O)CS(=O)(=O)c3ccccc3)sc2c1	none (no result: NALP1 inh)
O=C(CCN1C(=O)C2C3C=CC(C3)C2C1=O)NC1CCCCC1 (stereo not given)	NALP1 inh 37
CCCn1c(COc2ccc(C(=O)O)cc2)nc2ccccc21	NALP1 inh 43
COc1cc(/C=C/CN2CCC(CO)(CC3CCCCO3)CC2)ccc1O (stereo not given)	none
CCOc1cc(CNCCSc2nnnn2C)cc(Br)c1OCc1ccccc1	none
Cc1c(Cl)cccc1NC(=O)CNC(=O)c1cn(-c2ccccc2)nc1-c1cccnc1	none (no result: PolyA inh, NALP1 inh)
CC(NC(=O)CCC1COc2ccccc2O1)c1ccccc1 (stereo not given)	NALP1 inh 42
CCN(CC)P(=O)(c1ccccc1)c1c(C)nc2ccccn12 (stereo not given)	none
O=C(N/N=C/c1ccc(Cl)cc1)C(=O)N1CCCCCC1	NALP1 inh 25 (no result: PolyA inh)
O=C(CCl)Nc1ccc(N=Nc2ccccc2)cc1	NALP1 inh 78 (no result: A3A deaminase, A3G deaminase)
N#CCNC(=O)c1nn2c(C(F)(F)F)cc(-c3ccccc3)nc2c1Br	none
Cc1ccc(S(=O)(=O)N(C)c2ccc3sc(C)nc3c2)cc1	none
CCCCCCCCCCCCCCCC[n+]1ccc(/C=N/O)cc1	NALP1 inh 50 (no result: PolyA inh)
CCOC(=O)c1ccc(NC(=O)N2CCCCCC2)cc1	NALP1 inh 43
OCC1(CC2CCCCO2)CCN(C/C=C/c2ccccc2)CC1 (stereo not given)	NALP1 inh 39
O=C(Cc1ccc(Cl)cc1)Nc1cccc(S(=O)(=O)Nc2ccccc2F)c1	none
CCN1C(=O)c2ccc(C(=O)NCc3ccco3)cc2C1=O	PolyA inh inconclusive, NALP1 inh 31
COc1ccc2nc(Nc3ccc4c(c3)OCO4)sc2c1	none (no result: NALP1 inh)
CC(C)Sc1nc(N2CCOCC2)c2c(c1C#N)CC(C)(C)SC2	NALP1 inh 36
COc1ccc(NC(=O)CNC(=O)Cc2cccc3ccccc23)cc1	none (no result: PolyA inh, NALP1 inh)
Cc1ccc(S(=O)(=O)N2CCN(C(=O)COC(=O)COc3ccccc3)CC2)cc1	NALP1 inh 29
Nc1[nH]n2c(=O)cc(-c3ccccc3)nc2c1N=Nc1ccc2c(c1)OCO2	NALP1 inh 42
COc1ccccc1NC(=O)c1ccc(Br)o1	NALP1 inh 28
Cc1ccc(C(=O)O)cc1N=Cc1cc(Br)cc(Br)c1O	NALP1 inh 70 (no result: A3A deaminase, A3G deaminase)
CC(=O)c1c(O)cc(C)n(-c2ccc(F)cc2)c1=O	NALP1 inh 29
